rRNA inh HTS: selective bacterial rRNA inhibition in E. coli. E. coli WT GFP vs humanized-ribosome RFP mutants, fluorescence, 24 h; active compounds read low; DMSO median 0, no signal -100. AID 720706. GFP signal change (wild-type ribosome), % (no concentration beside the values). hit rate 1.6% among 350,000;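 active = significant combined selectivity score with lowered wild-type GFP, culture density cut under 30%, mutant RFP and density less affected; inactive = any of these conditions unmet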
proKLK7 act: proKLK7 (human) activation, primary screen. P49862. purified proKLK7, EDANS-DABCYL substrate fluorescence; 100% is mature enzyme control, 0% vehicle. activation, % at 7 µM. hit rate 0.9% among 370,000;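 active = activation above the mean of all tested compounds plus 3 SD, computed per campaign excluding outliers beyond control limits, cut at about 13% in these data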
ADAM10 inh: ADAM10 inhibition, QFRET primary screen; recombinant ADAM10, EDANS/DABCYL FRET peptide cleavage, 3 h; inhibition, % at 7 µM; hit rate 0.62% among 370,000; AID 720582;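 active = inhibition above a per-campaign cutoff equal to the mean of compounds falling between control-based bounds plus 3 SD, cut at about 20% in these data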;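 note: 0% = DMSO wells while the 100% control is not disclosed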
Target sequence (O14672 214-748 limits assumed): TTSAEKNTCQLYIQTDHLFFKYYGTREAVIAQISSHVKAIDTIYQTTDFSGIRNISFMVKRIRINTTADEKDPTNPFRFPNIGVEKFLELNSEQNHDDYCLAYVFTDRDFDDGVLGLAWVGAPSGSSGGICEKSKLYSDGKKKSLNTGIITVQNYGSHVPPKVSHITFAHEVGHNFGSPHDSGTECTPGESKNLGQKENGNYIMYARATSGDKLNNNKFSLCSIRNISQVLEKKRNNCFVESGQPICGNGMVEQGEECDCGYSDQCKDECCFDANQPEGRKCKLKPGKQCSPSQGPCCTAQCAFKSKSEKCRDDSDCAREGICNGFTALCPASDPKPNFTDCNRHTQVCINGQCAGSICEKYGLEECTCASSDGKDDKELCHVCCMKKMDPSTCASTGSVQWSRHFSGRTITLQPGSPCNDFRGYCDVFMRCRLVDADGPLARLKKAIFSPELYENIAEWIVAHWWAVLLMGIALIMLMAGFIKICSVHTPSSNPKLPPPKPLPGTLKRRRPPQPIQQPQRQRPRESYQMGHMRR
ADAM17 inh: inhibits human ADAM17 | recombinant ADAM17, EDANS/DABCYL FRET peptide cleavage | inhibition, % at 6.95 µM | hit rate 0.83% among 370,000 | AID 720648;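 active = inhibition above the mean of compounds lying between control limits plus 3 SD, set per campaign, cut at about 8.5% in these data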;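 note: 0% = DMSO-only wells as the low control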
FGF22 binding: FGF22 (human) thermal shift binding; Q9HCT0; recombinant FGF22 thermal shift, SYPRO orange fluorescence; percent of sucrose octasulfate shift, DMSO zero; activity (Tm shift, normalised), % at 9.99 µM; hit rate 1.5% among 340,000; AID 651658;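 active = mean Tm shift, scaled 0 neutral to 100 positive control, at about 1.3% or above, every replicate too, limit read from the data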
ADAM10 confirm: human ADAM10 inhibition, confirmation; shares compounds with ADAM10 inh; ADAM10 QFRET peptide cleavage, EDANS fluorescence; inhibition, % at 6.95 µM; hit rate 1% among 2,100;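 active = inhibition above about 20% chosen separately for each screening run, limit read from the data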;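 note: 0% = DMSO wells and 100% = marimastat wells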
ADAM17 counter: ADAM17 inhibition, counter-screen for ADAM10 exosite hits; shares compounds with ADAM10 inh; ADAM17 QFRET peptide cleavage, EDANS fluorescence; inhibition, % at 6.95 µM; hit rate 0.5% among 2,100; AID 743214;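 active = mean triplicate inhibition above the solvent-only control wells' mean plus 3 SD, cut at about 12% in these data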;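 note: 0% = DMSO wells and 100% = marimastat wells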
ADAM10 counter: ADAM10 inhibition, counter-screen for ADAM17 exosite hits; shares compounds with ADAM17 inh; AID 743256; hit rate 47% among 2,900; recombinant ADAM10, EDANS/DABCYL FRET peptide cleavage, 3 h; inhibition, % at 6.95 µM;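 active = mean inhibition over the triplicate runs exceeds the activity threshold set in the earlier primary screen, cut at about 20% in these data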;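 note: 0% = DMSO wells and 100% = marimastat wells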
ADAM17 confirm: human ADAM17 inhibition, confirmation; shares compounds with ADAM17 inh; recombinant ADAM17, EDANS/DABCYL QFRET peptide cleavage; inhibition, % at 6.95 µM; hit rate 65% among 2,900;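 active = mean inhibition across replicates above the hit cutoff set in the primary screen, cut at about 8.5% in these data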;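 note: 0% = DMSO wells and 100% = marimastat wells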
* marks the source's active call; other numbers are inactive results; / = no result given. Compounds with a hit are over-represented: about 3.8% of the library has one in this group of screens.

SMILES	rRNA inh HTS	proKLK7 act	ADAM10 inh	ADAM17 inh	FGF22 binding	ADAM10 confirm	ADAM17 counter	ADAM10 counter	ADAM17 confirm
COc1ccc(S(=O)(=O)N2C[C@@H](O)COC[C@H]3O[C@H](CC(=O)NCCCN4CCOCC4)CC[C@@H]32)cc1	1	/	/	/	0	/	/	/	/
Cc1nn(CC(=O)Nc2nccs2)c(C)c1[N+](=O)[O-]	2	-1	4	-1	0	/	/	/	/
C[C@H]1CN([C@@H](C)CO)C(=O)c2cc(-c3ccc(F)cc3)cnc2O[C@H]1CN(C)CC1CCCCC1	5	/	/	/	0	/	/	/	/
CCN(c1ccc(NC(=O)COC(=O)/C=C/c2cccs2)cc1)C(C)C	10	0	34*	17*	0	5	5	33*	18*
CO[C@H]1CN(C)C(=O)c2cc(NC(=O)C3CC3)ccc2OC[C@H](C)N(CC2CCOCC2)C[C@H]1C	1	/	/	/	0	/	/	/	/
CO[C@H]1CN(C)C(=O)c2ccc(NC(=O)c3ccccc3)cc2OC[C@@H](C)N(C(=O)C2CC2)C[C@@H]1C	-3	/	/	/	/	/	/	/	/
CCC(=O)N1C[C@@H](C)[C@@H](OC)CN(C)C(=O)c2ccc(NC(=O)c3cnccn3)cc2OC[C@@H]1C	-1	/	/	/	-1	/	/	/	/
CN(c1ccc(OCC(=O)OCC(=O)Nc2ccc(Br)cc2)cc1)S(=O)(=O)c1cccs1	1	-1	20*	12*	0	7	2	31*	16*
Cc1ccc(NC(=O)CN(C)C(=O)c2ccc(NS(=O)(=O)c3cccc([N+](=O)[O-])c3)cc2)cc1	-3	0	-2	2	0	/	/	/	/
CCC(=O)Nc1ccc2c(c1)C(=O)N(C)[C@@H]1CC[C@H](CC(=O)NCCc3ccccc3)O[C@H]1CO2	4	/	/	/	0	/	/	/	/
O=C1CC(N2CCCCC2)C(=O)N1c1ccccc1 (centres undefined)	/	0	-3	-1	/	/	/	/	/
CCC(=O)Nc1ccc2c(c1)C(=O)N(C)C[C@H](OC)[C@H](C)CN(CCc1ccccc1)[C@@H](C)CO2	-1	/	/	/	0	/	/	/	/
CCOC(=O)[C@]12CCCC=C1N(Cc1cccc3ccccc13)C(=O)[C@H](CC(=O)NCc1cccs1)C2	7	0	27*	10*	0	4	2	26*	16*
C/C(N)=C(/C#N)C(=O)COC(=O)c1ccccc1O	/	1	-8	1	/	/	/	/	/
C[C@@H]1CN([C@@H](C)CO)C(=O)c2cc(Br)cnc2O[C@H]1CN(C)C(=O)C1CCOCC1	2	/	/	/	0	/	/	/	/
Cc1cccc(Nc2nc(N)c([N+](=O)[O-])c(NCc3ccco3)n2)c1	-40	-1	31*	16*	0	2	1	20*	10*
CCCNC(=O)N1CC2(CCN(C(=O)COC)CC2)c2c(n(C)c3cc(OC)ccc23)[C@@H]1CO	0	/	/	/	/	/	/	/	/
CC(C)c1ccc(S(=O)(=O)Nc2ccc(SC(F)F)cc2)cc1	/	1	41*	19*	/	9	3	26*	15*
CCOC(=O)c1c(NC(=O)CN2C(=O)NC(C)(c3ccc(OC(F)F)cc3)C2=O)sc(C)c1C (centres undefined)	/	0	22*	11*	0	19	6	34*	20*
CCCc1c(Cc2cccc(F)c2)ncn1CCc1ccccc1OC	-58	0	46*	-1	0	1	1	/	/
CC(C)C(=O)Nc1ccc2c(c1)C(=O)N(C)[C@@H]1CC[C@H](CC(=O)NC3CCCC3)O[C@@H]1CO2	-2	/	/	/	/	/	/	/	/
C[C@H](NC(=O)c1nc[nH]c1C(=O)N[C@@H](Cc1ccccc1)C(=O)OCc1ccccc1)C(=O)OC(C)(C)C	6	0	24*	11*	0	10	3	26*	14*
CC(C)NC(=O)N(C)C[C@@H]1OCCCC[C@H](C)Oc2ccc(NS(=O)(=O)c3ccc(Cl)cc3)cc2C(=O)N([C@@H](C)CO)C[C@@H]1C	-4	/	/	/	0	/	/	/	/
CCOC(=O)C1=CCN(S(=O)(=O)c2ccccc2Cl)C1c1ccc(Cl)c(Cl)c1 (centres undefined)	-5	0	21*	15*	0	6	2	8	4
CC(C)(C)N/N=C1\CC(c2ccccc2)Oc2ccccc21 (centres undefined)	/	0	5	0	/	/	/	/	/
SMILES	rRNA inh HTS	proKLK7 act	ADAM10 inh	ADAM17 inh	FGF22 binding	ADAM10 confirm	ADAM17 counter	ADAM10 counter	ADAM17 confirm
CC1CCCC(C)N1C(=C(Cl)Cl)C(=C1SCCS1)[N+](=O)[O-] (centres undefined)	2	1	21*	8	43*	1	1	/	/
CC(=O)N1C[C@@H]2[C@H](c3ccccc31)[C@H](CO)N2C(=O)c1ccc(F)cc1	2	/	/	/	0	/	/	/	/
O=C(C[C@H]1CC[C@H]2[C@@H](COC[C@H](O)CN2Cc2nccs2)O1)NCc1ccc(F)cc1	2	/	/	/	0	/	/	/	/
COc1ccc(S(=O)(=O)Nc2cc3c4c(oc3c3ccccc23)CC(C)(C)CC4=O)cc1	/	1	26*	9.1*	/	11	2	21*	11*
COc1ccc(NC(=O)CC2C(=O)N(CCc3ccccc3)C(=S)N2Cc2cccnc2)cc1 (centres undefined)	/	0	22*	6	/	4	1	/	/
COc1ccc(OC)c(NC(=O)COC(=O)Cc2ccc(-c3ccccc3)cc2)c1	/	0	28*	15*	/	7	2	14	13*
CC(C)C[C@H](NC(=O)c1nc[nH]c1C(=O)NC1CCN(C(=O)OC(C)(C)C)CC1)C(=O)OCc1ccccc1	9	0	37*	16*	0	9	3	29*	16*
CCC(C(=O)OCC(=O)Nc1ccc(SC(F)F)cc1)c1ccccc1 (centres undefined)	-56	0	29*	12*	1	5	3	43*	23*
Cc1cc(Cl)ccc1OC(C)C(=O)N1CCCN(C(=O)C(C)Oc2ccc(Cl)cc2C)CC1 (centres undefined)	/	1	26*	15*	/	5	1	29*	18*
